ChEMBL document CHEMBL1961873, “Compounds: GSK PKIS; Assays: Nanosyn kinase panel” (2012)

Tests used:
[1] = tested on: Epidermal growth factor receptor (Homo sapiens), P00533 [T790M]; conditions: at 1 µM
[2] = tested on: Epidermal growth factor receptor (Homo sapiens), P00533 [L858R,T790M]; conditions: at 0.1 µM
[3] = tested on: Epidermal growth factor receptor (Homo sapiens), P00533 [L858R,T790M]; conditions: at 1 µM
[4] = biological target: Ephrin type-A receptor 2 (Homo sapiens) (UniProt P29317); conditions: at 0.1 µM
Sequence of Ephrin type-A receptor 2 (Homo sapiens) (P29317 whole entry): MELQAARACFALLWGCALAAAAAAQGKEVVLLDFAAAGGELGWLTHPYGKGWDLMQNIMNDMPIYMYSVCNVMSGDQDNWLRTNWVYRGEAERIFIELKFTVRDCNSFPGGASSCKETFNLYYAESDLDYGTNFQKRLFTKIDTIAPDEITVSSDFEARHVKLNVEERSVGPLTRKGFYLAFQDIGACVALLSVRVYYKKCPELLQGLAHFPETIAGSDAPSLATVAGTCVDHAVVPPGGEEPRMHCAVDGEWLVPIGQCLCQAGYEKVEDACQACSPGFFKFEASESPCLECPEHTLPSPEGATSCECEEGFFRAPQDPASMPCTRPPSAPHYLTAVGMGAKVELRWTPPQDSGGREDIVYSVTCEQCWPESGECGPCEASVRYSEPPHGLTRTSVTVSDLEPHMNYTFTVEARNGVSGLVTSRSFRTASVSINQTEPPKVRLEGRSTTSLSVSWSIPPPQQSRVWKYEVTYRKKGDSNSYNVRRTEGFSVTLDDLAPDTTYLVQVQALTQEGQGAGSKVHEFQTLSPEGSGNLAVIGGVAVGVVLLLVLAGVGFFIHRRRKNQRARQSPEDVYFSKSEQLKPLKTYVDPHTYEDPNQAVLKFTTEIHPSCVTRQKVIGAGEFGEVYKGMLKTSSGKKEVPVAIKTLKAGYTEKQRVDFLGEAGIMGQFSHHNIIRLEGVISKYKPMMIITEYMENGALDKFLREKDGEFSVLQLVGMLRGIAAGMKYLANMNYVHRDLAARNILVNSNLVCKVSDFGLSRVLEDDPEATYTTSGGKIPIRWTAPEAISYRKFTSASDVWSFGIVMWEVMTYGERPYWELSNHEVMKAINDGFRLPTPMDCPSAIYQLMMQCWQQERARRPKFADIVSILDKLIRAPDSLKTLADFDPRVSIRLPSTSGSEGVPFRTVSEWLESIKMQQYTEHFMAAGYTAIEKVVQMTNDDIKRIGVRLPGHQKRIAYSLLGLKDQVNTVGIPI

[5] = biological target: Ephrin type-A receptor 2 (Homo sapiens) (UniProt P29317); conditions: at 1 µM
[6] = biological target: T1, Ephrin type-A receptor 3 (Homo sapiens) (UniProt P29320); conditions: at 0.1 µM
T1 sequence (whole entry): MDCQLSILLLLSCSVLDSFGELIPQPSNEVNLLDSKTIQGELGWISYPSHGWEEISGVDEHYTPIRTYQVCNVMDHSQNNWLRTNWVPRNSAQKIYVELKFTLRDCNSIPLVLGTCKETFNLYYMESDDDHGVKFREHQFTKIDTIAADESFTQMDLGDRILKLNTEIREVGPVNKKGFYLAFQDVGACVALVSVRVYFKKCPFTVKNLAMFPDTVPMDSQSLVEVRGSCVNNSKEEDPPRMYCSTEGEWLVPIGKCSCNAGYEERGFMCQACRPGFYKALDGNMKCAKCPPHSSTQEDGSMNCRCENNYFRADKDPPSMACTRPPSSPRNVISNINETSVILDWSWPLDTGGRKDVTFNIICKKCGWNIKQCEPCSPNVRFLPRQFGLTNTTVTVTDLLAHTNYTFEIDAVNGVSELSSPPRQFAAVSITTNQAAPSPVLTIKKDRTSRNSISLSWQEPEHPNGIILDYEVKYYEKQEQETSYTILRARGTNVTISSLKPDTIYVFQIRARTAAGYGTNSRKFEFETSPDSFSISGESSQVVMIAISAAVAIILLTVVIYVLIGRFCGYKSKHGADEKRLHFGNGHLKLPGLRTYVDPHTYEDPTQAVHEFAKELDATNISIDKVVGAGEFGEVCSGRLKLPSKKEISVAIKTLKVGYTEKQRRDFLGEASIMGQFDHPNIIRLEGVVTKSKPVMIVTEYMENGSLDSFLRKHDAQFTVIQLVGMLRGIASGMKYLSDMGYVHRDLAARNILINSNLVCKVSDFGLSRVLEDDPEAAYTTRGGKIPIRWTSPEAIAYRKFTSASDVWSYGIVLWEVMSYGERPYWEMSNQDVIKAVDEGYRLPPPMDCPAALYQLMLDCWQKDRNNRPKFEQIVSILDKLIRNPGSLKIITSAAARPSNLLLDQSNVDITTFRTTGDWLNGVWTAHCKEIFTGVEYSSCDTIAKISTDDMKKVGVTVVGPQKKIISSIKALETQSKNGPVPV

[7] = biological target: T1, Ephrin type-A receptor 3 (Homo sapiens); conditions: at 1 µM
[8] = biological target: Ephrin type-A receptor 4 (Homo sapiens) (UniProt P54764); conditions: at 0.1 µM
Sequence of Ephrin type-A receptor 4 (Homo sapiens) (P54764 whole entry): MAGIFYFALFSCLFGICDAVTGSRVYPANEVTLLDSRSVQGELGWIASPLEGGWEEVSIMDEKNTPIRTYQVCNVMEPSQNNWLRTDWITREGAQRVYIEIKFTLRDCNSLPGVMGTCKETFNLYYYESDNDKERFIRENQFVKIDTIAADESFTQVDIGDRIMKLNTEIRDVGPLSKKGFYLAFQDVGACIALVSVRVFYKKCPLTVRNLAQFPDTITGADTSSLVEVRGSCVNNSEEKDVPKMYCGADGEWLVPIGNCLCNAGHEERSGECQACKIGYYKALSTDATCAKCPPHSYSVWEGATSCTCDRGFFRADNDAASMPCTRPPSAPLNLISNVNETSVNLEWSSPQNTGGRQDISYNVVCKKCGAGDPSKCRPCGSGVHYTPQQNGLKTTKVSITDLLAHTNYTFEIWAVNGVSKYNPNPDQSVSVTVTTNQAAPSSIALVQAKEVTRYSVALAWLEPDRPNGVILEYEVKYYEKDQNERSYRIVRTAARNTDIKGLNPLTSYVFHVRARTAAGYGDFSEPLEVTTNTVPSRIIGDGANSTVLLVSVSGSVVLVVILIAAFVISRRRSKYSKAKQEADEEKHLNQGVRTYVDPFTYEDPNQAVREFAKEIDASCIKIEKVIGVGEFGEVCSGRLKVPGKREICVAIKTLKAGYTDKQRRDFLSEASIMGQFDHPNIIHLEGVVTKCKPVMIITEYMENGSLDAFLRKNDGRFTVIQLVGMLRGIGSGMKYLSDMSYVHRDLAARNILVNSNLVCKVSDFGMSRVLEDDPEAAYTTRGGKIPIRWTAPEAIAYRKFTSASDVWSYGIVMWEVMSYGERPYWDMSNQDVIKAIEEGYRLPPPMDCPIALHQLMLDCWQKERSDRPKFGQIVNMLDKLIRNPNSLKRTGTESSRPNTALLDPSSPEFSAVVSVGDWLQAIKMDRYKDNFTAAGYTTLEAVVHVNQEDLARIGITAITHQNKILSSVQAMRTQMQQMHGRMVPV

[9] = biological target: Ephrin type-A receptor 4 (Homo sapiens) (UniProt P54764); conditions: at 1 µM
[10] = biological target: T2, Ephrin type-B receptor 2 (Homo sapiens) (UniProt P29323); conditions: at 0.1 µM;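 note: reported as mean inhibition of EPHB2, from the GSK PKIS dataset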
T2 sequence (whole entry): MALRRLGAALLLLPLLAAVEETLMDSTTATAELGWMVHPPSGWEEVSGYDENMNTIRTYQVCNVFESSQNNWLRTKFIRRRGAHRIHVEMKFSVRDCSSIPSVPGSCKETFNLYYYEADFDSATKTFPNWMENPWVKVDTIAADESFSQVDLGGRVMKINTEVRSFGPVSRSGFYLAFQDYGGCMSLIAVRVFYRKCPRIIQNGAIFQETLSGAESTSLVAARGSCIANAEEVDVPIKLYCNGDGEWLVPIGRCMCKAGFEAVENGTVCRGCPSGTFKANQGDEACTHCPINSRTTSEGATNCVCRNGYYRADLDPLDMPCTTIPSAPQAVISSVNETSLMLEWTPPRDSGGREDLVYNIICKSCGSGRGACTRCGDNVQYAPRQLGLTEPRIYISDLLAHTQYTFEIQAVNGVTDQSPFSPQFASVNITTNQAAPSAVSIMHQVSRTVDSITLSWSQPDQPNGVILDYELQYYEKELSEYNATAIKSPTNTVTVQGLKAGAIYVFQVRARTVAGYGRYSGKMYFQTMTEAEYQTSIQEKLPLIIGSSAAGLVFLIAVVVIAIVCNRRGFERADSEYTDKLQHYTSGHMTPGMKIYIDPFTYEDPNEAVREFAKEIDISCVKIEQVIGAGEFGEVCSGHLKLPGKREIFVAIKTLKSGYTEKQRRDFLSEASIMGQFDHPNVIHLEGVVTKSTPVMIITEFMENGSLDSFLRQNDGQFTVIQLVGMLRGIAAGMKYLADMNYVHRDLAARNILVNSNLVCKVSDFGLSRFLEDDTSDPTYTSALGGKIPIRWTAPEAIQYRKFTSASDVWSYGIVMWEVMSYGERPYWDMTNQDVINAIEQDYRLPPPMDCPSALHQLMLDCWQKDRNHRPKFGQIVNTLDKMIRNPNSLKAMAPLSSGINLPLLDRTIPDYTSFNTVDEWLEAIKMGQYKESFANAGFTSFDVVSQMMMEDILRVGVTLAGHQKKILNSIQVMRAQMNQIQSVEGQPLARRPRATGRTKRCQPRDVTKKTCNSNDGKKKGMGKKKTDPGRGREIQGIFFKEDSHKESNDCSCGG

Sequence of Epidermal growth factor receptor (Homo sapiens), P00533 [L858R,T790M] (P00533 whole entry T790M/L858R, looked up): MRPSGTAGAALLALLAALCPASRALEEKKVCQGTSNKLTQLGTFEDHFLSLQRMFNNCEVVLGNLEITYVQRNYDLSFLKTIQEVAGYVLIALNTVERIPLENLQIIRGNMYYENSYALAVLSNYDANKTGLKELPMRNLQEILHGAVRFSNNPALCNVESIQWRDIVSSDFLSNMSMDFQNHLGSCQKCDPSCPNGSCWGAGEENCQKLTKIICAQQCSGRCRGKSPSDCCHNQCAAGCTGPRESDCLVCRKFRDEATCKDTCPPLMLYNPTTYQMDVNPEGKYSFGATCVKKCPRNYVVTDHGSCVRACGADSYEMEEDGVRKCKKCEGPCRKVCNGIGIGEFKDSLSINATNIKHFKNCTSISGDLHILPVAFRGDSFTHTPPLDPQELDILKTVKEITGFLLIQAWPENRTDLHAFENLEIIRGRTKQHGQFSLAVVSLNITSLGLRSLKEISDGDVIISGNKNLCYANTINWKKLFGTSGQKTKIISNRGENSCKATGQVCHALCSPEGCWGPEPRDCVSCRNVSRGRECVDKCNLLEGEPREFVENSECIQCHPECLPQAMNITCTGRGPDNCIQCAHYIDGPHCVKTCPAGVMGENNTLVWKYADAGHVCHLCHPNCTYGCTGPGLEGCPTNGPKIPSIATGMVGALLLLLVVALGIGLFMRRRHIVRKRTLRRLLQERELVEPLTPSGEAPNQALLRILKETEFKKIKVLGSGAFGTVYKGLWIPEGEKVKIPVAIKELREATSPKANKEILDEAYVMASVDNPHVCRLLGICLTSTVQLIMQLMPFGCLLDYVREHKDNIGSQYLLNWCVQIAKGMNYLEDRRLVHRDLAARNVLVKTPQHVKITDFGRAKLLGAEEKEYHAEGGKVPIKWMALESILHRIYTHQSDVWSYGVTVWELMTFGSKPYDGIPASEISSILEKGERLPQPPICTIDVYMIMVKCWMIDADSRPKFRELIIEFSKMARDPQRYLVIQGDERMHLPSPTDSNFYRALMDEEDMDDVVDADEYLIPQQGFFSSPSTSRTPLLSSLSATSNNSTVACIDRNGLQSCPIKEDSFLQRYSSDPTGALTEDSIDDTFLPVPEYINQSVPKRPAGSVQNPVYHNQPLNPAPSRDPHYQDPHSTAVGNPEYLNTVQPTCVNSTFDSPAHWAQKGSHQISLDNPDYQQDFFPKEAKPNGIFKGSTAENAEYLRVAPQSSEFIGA
Sequence of Epidermal growth factor receptor (Homo sapiens), P00533 [T790M] (P00533 whole entry T790M): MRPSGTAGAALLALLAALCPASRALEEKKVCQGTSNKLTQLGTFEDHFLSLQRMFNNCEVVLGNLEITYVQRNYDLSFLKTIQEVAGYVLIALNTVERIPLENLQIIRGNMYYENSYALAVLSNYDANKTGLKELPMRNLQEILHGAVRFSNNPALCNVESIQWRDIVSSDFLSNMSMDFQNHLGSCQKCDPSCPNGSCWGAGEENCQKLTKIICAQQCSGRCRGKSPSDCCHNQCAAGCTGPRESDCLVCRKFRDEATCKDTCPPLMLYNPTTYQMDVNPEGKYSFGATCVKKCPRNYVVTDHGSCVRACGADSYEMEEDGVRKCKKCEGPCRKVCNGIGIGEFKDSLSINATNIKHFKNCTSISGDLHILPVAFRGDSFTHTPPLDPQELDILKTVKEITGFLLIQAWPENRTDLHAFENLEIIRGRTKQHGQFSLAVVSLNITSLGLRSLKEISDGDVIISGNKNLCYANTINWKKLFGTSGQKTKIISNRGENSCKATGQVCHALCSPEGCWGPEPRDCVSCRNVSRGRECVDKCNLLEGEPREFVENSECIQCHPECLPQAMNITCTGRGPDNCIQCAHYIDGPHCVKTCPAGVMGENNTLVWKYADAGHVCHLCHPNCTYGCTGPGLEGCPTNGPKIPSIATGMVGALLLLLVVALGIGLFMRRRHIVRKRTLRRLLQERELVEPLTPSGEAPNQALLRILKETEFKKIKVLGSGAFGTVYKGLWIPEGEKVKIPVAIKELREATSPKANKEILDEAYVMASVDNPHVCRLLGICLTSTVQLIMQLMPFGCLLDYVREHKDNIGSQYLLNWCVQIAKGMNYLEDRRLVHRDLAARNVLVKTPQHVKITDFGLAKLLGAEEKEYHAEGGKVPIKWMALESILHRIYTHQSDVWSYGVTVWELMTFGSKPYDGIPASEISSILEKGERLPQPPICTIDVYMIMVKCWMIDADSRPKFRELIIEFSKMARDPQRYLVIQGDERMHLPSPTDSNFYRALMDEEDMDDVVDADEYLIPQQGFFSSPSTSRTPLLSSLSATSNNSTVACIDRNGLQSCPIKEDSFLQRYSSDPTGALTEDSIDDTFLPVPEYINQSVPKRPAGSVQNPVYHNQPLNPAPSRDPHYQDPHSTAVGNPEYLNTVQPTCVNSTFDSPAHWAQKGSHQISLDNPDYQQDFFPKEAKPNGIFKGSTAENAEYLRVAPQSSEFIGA

| Compound | inhibition [1] | inhibition [2] | inhibition [3] | inhibition [4] | inhibition [5] | inhibition [6] | inhibition [7] | inhibition [8] | inhibition [9] | inhibition [10] |
| --- | --- | --- | --- | --- | --- | --- | --- | --- | --- | --- |
| Cc1cc(O)cc(C)c1/C=C/c1cncc(C(=O)OC(C)(C)C)c1 | 2.69% | 2.41% | 0.87% | 16.6% | 60.8% | 11.2% | 22.4% | 31.1% | 80.6% | 23% |
| CN(c1ccc(NC(=O)NCCN2CCOCC2)cc1)c1ccnc(Nc2ccc(CS(C)(=O)=O)cc2)n1 | 4.33% | 0.85% | 2.57% | 2.23% | 2.79% | 4.27% | 5.54% | 8.57% | 19.6% | 6.47% |
| NS(=O)(=O)c1cccc(N/C=C2\C(=O)Nc3ccccc32)c1 | 1.35% | 2.94% | 5.43% | 0.86% | 1.68% | 3.01% | 3.78% | 7.61% | 3.9% | 9.06% |
| CS(=O)(=O)CCNCc1ccc(-c2ccc3ncnc(Nc4ccc(OCc5cccc(C(F)(F)F)c5)cc4)c3c2)o1 | 1.6% | 0.98% | 3.77% | 0.34% | 0.55% | 2.95% | 2.34% | 6.4% | 8.61% | 7.05% |
| c1cnn2ncc(-c3ccnc(NCCCN4CCOCC4)n3)c2c1 | 1.66% | -1.49% | 0.81% | -0.74% | -1.53% | 2.9% | 6.16% | 10% | 5.87% | 6.81% |
| FC(F)(F)CNc1nccc(-c2cnn3ncccc23)n1 | 0.02% | -1.87% | 1.32% | 0.5% | -1.3% | 3.4% | 4.73% | 5.82% | 7.58% | 5.3% |
| CC1=C(C(=O)Nc2ccc3[nH]nc(C)c3c2)C(c2ccc(C(F)(F)F)cc2)CC(=O)N1 (stereo not given) | -0.09% | 3.65% | -0.97% | 2.9% | 2.18% | 2.71% | 2.28% | 5.51% | 5.67% | 5.5% |
| CCn1c(-c2nonc2N)nc2cncc(C(=O)NCCNC)c21 | 4.6% | 1.4% | 5.19% | 0.81% | -0.9% | 1.15% | 5.09% | 7.32% | 10.1% | 12.1% |
| COC(=O)Nc1nc2ccc(Oc3ccc(NC(=O)Nc4cc(C(F)(F)F)ccc4F)cc3)cc2s1 | -0.72% | 1.64% | -2.5% | 63.5% | 93.5% | 51.3% | 68.4% | 83.3% | 86.1% | 74.1% |
| O=C(O[C@H]1CN[C@H](C#Cc2cc3ncnc(Nc4ccc(OCc5cccc(F)c5)c(Cl)c4)c3s2)C1)N1CCOCC1 | 18% | 4.1% | 9.08% | 1.93% | 1.46% | 5.97% | 4.01% | 10.4% | 12.3% | 7.71% |
